# In article PMC5700166:
# Residue numbers refer to the chain shown, from its start.
# What was measured:
# Test in all cases: protein-binding microarray (PBM); PBM: ~300 nM protein, 6 mM HEPES pH 7.8, 80 mM KCl, 0.5 mM EDTA, 0.5 mM EGTA, 6% glycerol, 35 ng/ul poly-dIdC, 1% milk, 1 h, room temperature; Ap Aiptasia and Nv Nematostella (sea anemones) / Co Capsaspora / Aq Amphimedon (sponge) / Dm Drosophila / Hu human; RHD is the Rel homology domain; high values mean tight binding
# Conditions in all cases: dsDNA, one strand shown
# GST-Ap-NF-kB RHD = target: T1, GST-Ap-NF-kB RHD (Exaiptasia pallida (Aiptasia), UniProt A0A913YAJ5 2-422)
# T1 sequence: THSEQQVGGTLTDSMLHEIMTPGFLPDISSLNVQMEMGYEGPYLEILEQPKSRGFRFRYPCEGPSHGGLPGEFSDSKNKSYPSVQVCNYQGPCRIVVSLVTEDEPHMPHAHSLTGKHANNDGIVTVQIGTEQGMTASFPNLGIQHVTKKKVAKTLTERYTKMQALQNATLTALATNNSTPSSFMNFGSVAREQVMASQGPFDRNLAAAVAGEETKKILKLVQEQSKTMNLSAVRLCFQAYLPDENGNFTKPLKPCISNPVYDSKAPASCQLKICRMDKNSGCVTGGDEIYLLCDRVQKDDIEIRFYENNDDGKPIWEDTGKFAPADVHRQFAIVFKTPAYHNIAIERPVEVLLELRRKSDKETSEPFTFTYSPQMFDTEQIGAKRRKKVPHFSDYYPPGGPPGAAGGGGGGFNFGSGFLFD
# [1] = target: T2, GST-Nv-NF-kB (Cys allele) (Nematostella vectensis, UniProt E5G601 2-411)
# T2 sequence: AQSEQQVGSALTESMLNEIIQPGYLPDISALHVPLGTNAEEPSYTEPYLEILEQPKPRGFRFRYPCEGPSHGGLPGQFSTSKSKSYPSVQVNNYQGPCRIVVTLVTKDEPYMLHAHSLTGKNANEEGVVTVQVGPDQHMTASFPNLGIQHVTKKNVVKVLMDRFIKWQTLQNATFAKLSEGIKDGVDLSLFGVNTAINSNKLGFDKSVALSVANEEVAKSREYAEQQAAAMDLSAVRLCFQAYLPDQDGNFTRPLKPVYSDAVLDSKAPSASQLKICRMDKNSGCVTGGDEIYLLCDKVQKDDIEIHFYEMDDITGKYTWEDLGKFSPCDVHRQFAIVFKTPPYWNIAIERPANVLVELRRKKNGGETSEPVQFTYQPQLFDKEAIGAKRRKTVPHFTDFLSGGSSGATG
# [2] = target: T3, GST-Nv-NF-kB (Ser allele) (Nematostella vectensis, UniProt A7UNT2 2-411)
# T3 sequence: T2 sequence with Q21R, C66S, S207N, E215Q, V217A, E225K, A268E, D399E
# GST-Co-NF-kB = target: T4, GST-Co-NF-kB (Capsaspora owczarzaki, UniProt F1ARL5 200-546)
# T4 sequence: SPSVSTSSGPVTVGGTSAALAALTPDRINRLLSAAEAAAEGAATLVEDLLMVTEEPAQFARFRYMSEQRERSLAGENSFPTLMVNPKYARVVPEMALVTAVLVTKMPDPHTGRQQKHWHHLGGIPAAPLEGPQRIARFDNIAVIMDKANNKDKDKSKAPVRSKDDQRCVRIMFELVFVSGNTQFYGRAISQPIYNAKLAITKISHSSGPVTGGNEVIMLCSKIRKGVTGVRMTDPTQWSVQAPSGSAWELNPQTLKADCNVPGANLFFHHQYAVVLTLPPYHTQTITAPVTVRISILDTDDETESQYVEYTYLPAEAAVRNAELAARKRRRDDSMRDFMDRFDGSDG
# GST-Aq-NF-kB = target: T5, GST-Aq-NF-kB (Amphimedon queenslandica, UniProt A9Y5G7 2-389)
# T5 sequence: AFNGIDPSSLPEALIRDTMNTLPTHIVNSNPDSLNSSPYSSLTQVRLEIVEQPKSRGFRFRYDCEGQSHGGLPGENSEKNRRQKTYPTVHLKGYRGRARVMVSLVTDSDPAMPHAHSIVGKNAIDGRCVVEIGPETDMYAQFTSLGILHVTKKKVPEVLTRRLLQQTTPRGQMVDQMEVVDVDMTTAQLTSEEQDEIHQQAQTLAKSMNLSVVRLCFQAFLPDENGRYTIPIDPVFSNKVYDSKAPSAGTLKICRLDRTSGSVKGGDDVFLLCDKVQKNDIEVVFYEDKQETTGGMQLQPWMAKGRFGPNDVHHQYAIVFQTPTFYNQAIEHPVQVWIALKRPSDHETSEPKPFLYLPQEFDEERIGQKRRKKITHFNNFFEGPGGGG
# GST-Hu-p50 = GST-Hu-p50 (Homo sapiens, UniProt P19838 7-356)
# Chain of GST-Hu-p50 (P19838 7-356): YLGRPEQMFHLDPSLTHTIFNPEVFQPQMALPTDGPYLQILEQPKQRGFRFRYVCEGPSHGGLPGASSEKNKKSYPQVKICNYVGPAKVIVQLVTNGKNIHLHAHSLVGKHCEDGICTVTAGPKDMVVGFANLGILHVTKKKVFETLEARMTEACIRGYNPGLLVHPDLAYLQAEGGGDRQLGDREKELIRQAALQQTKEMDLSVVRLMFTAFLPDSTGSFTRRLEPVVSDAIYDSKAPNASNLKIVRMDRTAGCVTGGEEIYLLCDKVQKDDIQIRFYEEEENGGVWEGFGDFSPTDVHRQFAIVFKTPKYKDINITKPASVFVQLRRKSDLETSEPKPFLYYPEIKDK
# GST-Dm-Relish = target: T6, GST-Dm-Relish (Drosophila melanogaster, UniProt Q94527 99-473)
# T6 sequence: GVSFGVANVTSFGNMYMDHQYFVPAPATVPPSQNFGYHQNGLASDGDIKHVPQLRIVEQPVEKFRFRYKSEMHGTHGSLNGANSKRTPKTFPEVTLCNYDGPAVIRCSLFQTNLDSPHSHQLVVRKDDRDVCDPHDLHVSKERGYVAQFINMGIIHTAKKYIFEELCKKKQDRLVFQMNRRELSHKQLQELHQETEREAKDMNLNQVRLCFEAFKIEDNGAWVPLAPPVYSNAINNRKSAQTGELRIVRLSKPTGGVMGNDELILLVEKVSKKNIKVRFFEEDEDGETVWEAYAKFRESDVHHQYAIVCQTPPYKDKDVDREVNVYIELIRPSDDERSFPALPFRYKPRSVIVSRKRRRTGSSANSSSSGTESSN
Sequence,binding signal (GST-Ap-NF-kB RHD) [z-score],binding signal [1] [z-score],binding signal [2] [z-score],binding signal (GST-Co-NF-kB) [z-score],binding signal (GST-Aq-NF-kB) [z-score],binding signal (GST-Hu-p50) [z-score],binding signal (GST-Dm-Relish) [z-score]
CCGATTAACATCATGTTAGGGAATGATGTTAATCGGGTCTTGATTCGCTTGACGCTGCTG,1.38,3.63,2.76,1.51,4.43,2.03,
CCGATTAACATCAAATTCCCAGGTGATGTTAATCGGGTCTTGATTCGCTTGACGCTGCTG,2.43,3.11,3.64,3.53,2.4,4.02,3.69
CCGATTAACATCAACAATTCCCCTGATGTTAATCGGGTCTTGATTCGCTTGACGCTGCTG,7.89,8.85,10.8,7.14,5.93,6.81,5.11
CCGATTAACATCAATTCCCATCCTGATGTTAATCGGGTCTTGATTCGCTTGACGCTGCTG,1.57,2.99,2.59,1.43,1.94,1.57,
CCGATTAACATCAAAGGGAATAGTGATGTTAATCGGGTCTTGATTCGCTTGACGCTGCTG,2.26,2.76,2.94,1.98,2.54,1.25,
CCGATTAACATCAGTATGGGAAATGATGTTAATCGGGTCTTGATTCGCTTGACGCTGCTG,1.32,2.39,2.22,2.14,1.79,1.28,
CCGATTAACATCAGGCAACTCCCTGATGTTAATCGGGTCTTGATTCGCTTGACGCTGCTG,1.44,2.44,1.64,1.09,4.28,2.67,
CCGATTAACATCAATCTTTTCCCTGATGTTAATCGGGTCTTGATTCGCTTGACGCTGCTG,2.35,4.39,5.52,3.98,3.34,2.99,
CCGATTAACATCAGGGTAAGTACTGATGTTAATCGGGTCTTGATTCGCTTGACGCTGCTG,2.48,3.05,2.93,1.85,5.82,2.3,7.08
CCGATTAACATCAGAAACTCCCCTGATGTTAATCGGGTCTTGATTCGCTTGACGCTGCTG,8.69,7.68,7.84,5.37,7.47,6.42,7.08
CCGATTAACATCAACGGTGGGAATGATGTTAATCGGGTCTTGATTCGCTTGACGCTGCTG,1.12,1.46,1.15,2.19,2.42,1.41,
CCGATTAACATCATGTACGGGAATGATGTTAATCGGGTCTTGATTCGCTTGACGCTGCTG,1.13,2,1.46,2.7,3.27,1.26,
CCGATTAACATCAGGGGGAGTAATGATGTTAATCGGGTCTTGATTCGCTTGACGCTGCTG,5.68,4.54,5.56,6.83,4.18,5.72,3.45
CCGATTAACATCAATATTCCCCCTGATGTTAATCGGGTCTTGATTCGCTTGACGCTGCTG,8.39,9.05,10,10.4,7.05,7.24,6.05
CCGATTAACATCAAGCATTTCCCTGATGTTAATCGGGTCTTGATTCGCTTGACGCTGCTG,2.4,4.4,4.14,2.36,3.63,2.72,
CCGATTAACATCAGGGAAATGTATGATGTTAATCGGGTCTTGATTCGCTTGACGCTGCTG,3.08,4.81,4.88,3.3,4.45,3.4,
CCGATTAACATCAGGATTATCCCTGATGTTAATCGGGTCTTGATTCGCTTGACGCTGCTG,2.26,2.9,1.47,2.37,5.15,1.73,
CCGATTAACATCAAGTACGGGAATGATGTTAATCGGGTCTTGATTCGCTTGACGCTGCTG,1.11,2.04,1.41,2.85,3.24,1.22,
CCGATTAACATCAGGGGAACGCATGATGTTAATCGGGTCTTGATTCGCTTGACGCTGCTG,5.31,5.4,6.49,4.99,3.75,4.2,2.68
CCGATTAACATCAACAAACCCCCTGATGTTAATCGGGTCTTGATTCGCTTGACGCTGCTG,6.74,5.37,6.79,2.52,5.03,6.59,7.26
CCGATTAACATCAATTCACCCCCTGATGTTAATCGGGTCTTGATTCGCTTGACGCTGCTG,4.01,3.65,4.82,6.74,4.11,4.31,3.16
CCGATTAACATCAAGTTTCCCCCTGATGTTAATCGGGTCTTGATTCGCTTGACGCTGCTG,8.07,8.22,11.2,11.4,6.51,7.11,4.83
CCGATTAACATCAAGAATTTCCCTGATGTTAATCGGGTCTTGATTCGCTTGACGCTGCTG,5.92,7.47,7.49,5.07,7.53,5.23,3.52
